Assay [1] deals with Plasmodium falciparum Sir2 (PF13_0152, Sir2A). In words: pfSir2 binders on small-molecule microarrays, primary screen, biochemical, small-molecule microarray, 635 nm fluorescence (AID 1098).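 Also: score merges spot fluorescence intensity with its signal-to-noise ratio.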 The following applies: small-molecule microarray binding, fluorescence 635 nm; higher = more signal.
Assay [2] can be described thus: small-molecule microarray binders of probe aDKK1, primary screen, biochemical, biotinylated probe, 635/667 nm fluorescence (AID 1099).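 Also: score merges 667nm spot fluorescence with signal to noise across triplicate slides; reference of the scale not given here.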 The following applies: higher = more signal.
Assay [3] in a line: small-molecule microarray binders of probe aCHRDL2, primary screen, biochemical, biotinylated probe, 635/667 nm fluorescence (AID 1100). The following applies: higher = more signal.
Assay [4] in a line: splicing luciferase reporter signal modulators, primary screen, spliceosome inhibition project, cell-based, HEK293, splice +/- reporter (AID 1101).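 Also: HEK293 cells carrying a splicing-competent luciferase reporter gene; test concentration not given here.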 The note with it: luminescence, 24 h, higher = more signal, called active from +8 up or from −8 down. In general terms: Reporter assays use an easily measured gene product as a stand-in for the process of interest.
The target of assay [5] is Fibroblast growth factor 10 (Homo sapiens) (UniProt O15520). In words: FGF10 binders on small-molecule microarrays, primary screen, biochemical, small-molecule microarray, 635 nm fluorescence (AID 1102). The following applies: FGF10 binding, fluorescence 635 nm, higher = more signal.
Chain of Fibroblast growth factor 10 (Homo sapiens) (O15520 whole entry, looked up): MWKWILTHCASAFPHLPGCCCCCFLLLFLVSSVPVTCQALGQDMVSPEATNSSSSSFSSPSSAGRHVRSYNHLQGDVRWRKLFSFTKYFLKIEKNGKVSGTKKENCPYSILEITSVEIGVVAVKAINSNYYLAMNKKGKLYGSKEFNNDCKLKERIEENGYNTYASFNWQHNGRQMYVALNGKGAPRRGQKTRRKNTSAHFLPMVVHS
Assay [6] relates to glycogen synthase kinase-3 (GSK3A per assay name; protocol says GSK3B). Briefly: GSK3 binders on small-molecule microarrays, primary screen, biochemical, small-molecule microarray, 635 nm fluorescence, GSK3A (AID 1103). Also: the record names both GSK3A and GSK3B. The following applies: small-molecule microarray binding, fluorescence 635 nm; higher = more signal.
Assay [7] deals with Epidermal growth factor receptor (Homo sapiens) (UniProt P00533). Briefly: EGFR binders on small-molecule microarrays, primary screen, biochemical, small-molecule microarray, 635 nm fluorescence (AID 1104).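 Also: score merges 667 nm emission intensity with spot signal to noise over triplicate slides.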 The note with it: EGFR binding, higher = more signal.
Chain of Epidermal growth factor receptor (Homo sapiens) (P00533 whole entry, looked up): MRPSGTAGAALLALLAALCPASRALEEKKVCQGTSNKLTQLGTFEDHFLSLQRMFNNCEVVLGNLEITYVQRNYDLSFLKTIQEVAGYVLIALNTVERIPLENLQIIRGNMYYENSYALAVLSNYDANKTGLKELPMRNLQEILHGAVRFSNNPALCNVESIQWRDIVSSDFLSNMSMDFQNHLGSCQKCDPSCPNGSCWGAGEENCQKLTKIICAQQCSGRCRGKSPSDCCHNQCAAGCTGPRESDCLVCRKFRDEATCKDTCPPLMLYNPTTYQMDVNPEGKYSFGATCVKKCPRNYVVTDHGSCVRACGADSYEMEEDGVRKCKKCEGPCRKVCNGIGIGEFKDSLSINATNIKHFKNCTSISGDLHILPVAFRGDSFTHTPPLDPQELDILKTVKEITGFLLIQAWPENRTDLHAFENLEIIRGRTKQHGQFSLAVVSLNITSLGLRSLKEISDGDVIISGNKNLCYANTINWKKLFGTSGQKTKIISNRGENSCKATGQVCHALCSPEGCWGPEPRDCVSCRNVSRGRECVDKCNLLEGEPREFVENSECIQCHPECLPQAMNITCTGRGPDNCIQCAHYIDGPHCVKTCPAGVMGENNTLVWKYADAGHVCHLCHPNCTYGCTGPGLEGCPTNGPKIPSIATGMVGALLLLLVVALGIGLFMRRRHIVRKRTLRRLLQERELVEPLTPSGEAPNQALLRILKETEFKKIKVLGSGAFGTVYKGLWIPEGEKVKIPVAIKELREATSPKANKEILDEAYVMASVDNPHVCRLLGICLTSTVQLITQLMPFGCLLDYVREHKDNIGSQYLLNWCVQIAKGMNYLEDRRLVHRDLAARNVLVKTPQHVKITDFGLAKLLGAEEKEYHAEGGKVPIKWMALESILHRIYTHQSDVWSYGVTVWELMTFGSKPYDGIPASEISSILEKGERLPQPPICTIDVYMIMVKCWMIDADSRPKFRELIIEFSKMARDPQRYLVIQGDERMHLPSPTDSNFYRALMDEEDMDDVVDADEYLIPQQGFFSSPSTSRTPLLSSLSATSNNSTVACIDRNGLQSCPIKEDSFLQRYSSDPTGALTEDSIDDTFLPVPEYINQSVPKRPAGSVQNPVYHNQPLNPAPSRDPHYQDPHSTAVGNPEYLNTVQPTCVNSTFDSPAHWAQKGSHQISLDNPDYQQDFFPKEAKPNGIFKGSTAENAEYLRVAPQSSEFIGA
Assay [8] deals with Follistatin-related protein 3 (Homo sapiens) (UniProt O95633). In words: FSTL3 binders on small-molecule microarrays, primary screen, biochemical, small-molecule microarray, 635 nm fluorescence (AID 1105).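 Also: score merges emission near 667 nm and signal to noise per printed spot across three slides.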 The following applies: FSTL3 binding, higher = more signal.
Chain of Follistatin-related protein 3 (Homo sapiens) (O95633 whole entry, looked up): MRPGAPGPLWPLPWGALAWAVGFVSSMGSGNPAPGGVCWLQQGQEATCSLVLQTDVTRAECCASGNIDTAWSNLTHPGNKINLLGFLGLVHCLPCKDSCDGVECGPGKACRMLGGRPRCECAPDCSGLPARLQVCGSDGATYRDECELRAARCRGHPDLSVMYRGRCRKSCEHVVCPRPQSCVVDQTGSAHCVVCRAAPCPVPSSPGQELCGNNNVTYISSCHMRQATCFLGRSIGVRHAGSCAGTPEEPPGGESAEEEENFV
Assay [9] addresses Dickkopf-related protein 1 (Homo sapiens) (UniProt O94907). Briefly: DKK1 binders on small-molecule microarrays, primary screen, biochemical, small-molecule microarray, 635 nm fluorescence scan (AID 1106).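 Also: score merges emission near 667 nm with signal to noise over three replicate slides.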 The note with it: DKK1 binding, higher = more signal.
In assay [10] the test system is Inhibin beta A chain (activin A). Briefly: INHBA (activin A) binders on microarrays, primary screen, biochemical, small-molecule microarray, 635 nm fluorescence scan (AID 1107).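 Also: mouse activin A protein probed at 4.33 µg/mL on printed slides; score merges bound-protein fluorescence near 667 nm with spot signal-to-noise.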 The following applies: small-molecule microarray binding, higher = more signal.

Active and inactive are the calls of the source.

Chain of Dickkopf-related protein 1 (Homo sapiens) (O94907 whole entry, looked up): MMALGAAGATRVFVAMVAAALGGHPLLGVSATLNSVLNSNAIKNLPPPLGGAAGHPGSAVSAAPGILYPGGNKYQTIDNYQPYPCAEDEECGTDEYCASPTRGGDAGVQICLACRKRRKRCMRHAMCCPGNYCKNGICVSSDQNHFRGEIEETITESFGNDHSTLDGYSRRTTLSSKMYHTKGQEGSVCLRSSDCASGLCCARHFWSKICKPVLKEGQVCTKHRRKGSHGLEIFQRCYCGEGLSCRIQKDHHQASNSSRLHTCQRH

`CC(C)(C)OC(=O)CC[C@@]1(C(N)=O)N=C(c2ccc(OCCCO)cc2)O[C@@H]1c1ccccc1`: the composite z-score is 1.19 in assay [1]; 0.307 in assay [2]; 0.666 in assay [3]; 0.958 in [5]; 1.15 in assay [6]; -0.467 in [7]. For the same compound, the composite z-score was 0.0089 in assay [8], -0.534 in assay [9] and 0.557 in assay [10]. In addition, in assay [4], the z-score was -0.0742 (inactive).
For `COCCOC(=O)N1C(=O)[C@@]2(c3ccccc31)[C@H](c1ccccc1OCCO)N1[C@H](c3ccccc3)[C@H](c3ccccc3)OC(=O)[C@H]1[C@@H]2C(=O)Nc1nc2ccccc2s1`, the composite z-score in assay [1] came to 1.4; in [2], 0.262; in assay [3], 0.245; in assay [5], 1.1; in assay [6], 1.32; in assay [7] it was 0.661. Further, the results for the composite z-score in assay [8], in [9] and in [10] were 1.34, 0.476 and 0.0911, respectively. Besides, the z-score in assay [4] was -0.968 (inactive).
Consider `Cc1ccc(S[C@]2(C(=O)NCC(F)(F)F)CC(=O)N(C(C)C)[C@@H]2c2ccc(CO)cc2I)cc1`, for which the composite z-score in assay [1] is 0.903; in assay [2], 0.372; in assay [3], 0.893; in [5] it was 0.203; in assay [6] it was -0.547; in assay [7], -0.619. Further, the values for the composite z-score in assay [8], in assay [9] and in assay [10] were -1.02, -0.78 and 0.743, respectively. Also, the z-score in [4] was -0.465 (inactive).
`O=C(NCC(F)(F)F)[C@@H]1c2ccccc2C(=O)N(C2CCCCC2)[C@H]1c1ccc(CO)cc1`: the composite z-score is 1.56 in assay [1]; 0.121 in [2]; 0.528 in assay [3]; 0.0573 in assay [5]; -0.0294 in assay [6]; -0.759 in assay [7]. The composite z-score in [8] was 0.177; in assay [9], -0.783; in [10] it was -0.0906. Also, the z-score in assay [4] was 0.283 (inactive).
`CCOC(=O)C[C@H]1[C@H](OC(=O)c2ccc(C(=O)c3ccccc3)cc2)[C@@H](NC(=O)c2ccc(-c3ccccc3)cc2)c2cc(OCCCO)ccc2N1C(=O)c1ccccc1`: the composite z-score in [1] is 0.82; in assay [2], -0.222; in assay [3], -0.387; in [5] it was 0.994; in assay [6], 0.477; in assay [7] it was 0.515. The composite z-score in [8] is 0.723; in [9] it was 0.321; in [10] it was -0.144. For the same compound, the z-score in assay [4] is 0.475 (inactive).
Turning to `O=C1C2C=CC(C(O)C3CCCCC3)N(Nc3ccc([N+](=O)[O-])cc3)C2C(=O)N1c1ccccc1` (stereo not given), the composite z-score in assay [1] was 1.26; in assay [2], -0.236; in assay [3], 0.783; in assay [5], -0.901; in assay [6], 1.31; in assay [7], -1.54. Besides, the composite z-score in [8] was -0.677; in assay [9] it was -1.49; in [10], -1.28. Further, in [4], the z-score is -1.04 (inactive).
As to `C=CCNC(=O)[C@H]1[C@@H]2C(=O)O[C@@H](c3ccccc3)[C@@H](c3ccccc3)N2[C@@H](c2ccc(O)cc2)[C@]12C(=O)N(C(=O)OCCOC)c1ccc(C#CCNC(N)=O)cc12`, the composite z-score in assay [1] came to 0.867; in assay [2], 0.297; in assay [3], 0.537; in assay [5], 0.855; in assay [6], 1.11; in [7], 0.157. In addition, the composite z-score in assay [8] turned out to be 0.999; in [9], 0.936; in assay [10], 0.969. Also, in assay [4], the z-score was 0.481 (inactive).
With `CCC(CC)C(O)C1C=CC2C(=O)N(C)C(=O)C2N1Nc1ccccc1` (stereo not given), the composite z-score turned out to be 0.695 in [1]; 0.332 in assay [2]; 0.9 in [3]; 0.603 in assay [5]; 0.499 in [6]; 0.0611 in [7]. The composite z-score in [8] amounted to 0.698; in assay [9], 0.371; in assay [10] it was 0.867. Moreover, in assay [4], the z-score is 0.464 (inactive).
For the compound `O=C1OCC=C[C@H]2OC34C=CCN(c5ccc6ccccc6c5)C(=O)[C@H]3N(CCCCCCO)C(=O)[C@@H]4[C@@H]12` (stereo not given in full), the composite z-score in assay [1] is 1.66; in assay [2], -0.117; in assay [3], 0.817; in [5], -0.821; in assay [6] it was -1.12; in assay [7], -1.79. In addition, the composite z-score in assay [8] is -1.69; in [9], -0.854; in assay [10] it was 0.0633. The z-score in assay [4] was -0.076 (inactive).
Regarding `C=C(CCCC)C(=O)CC[C@H](OC(C)=O)c1cccc(OCCO)c1`, the composite z-score in assay [1] was 0.707; in assay [2], -0.409; in assay [3], -0.193; in assay [5], -0.633; in assay [6] it was -0.654; in assay [7] it was -0.961. Besides, the composite z-score was -0.794 in [8], -0.759 in [9] and -0.162 in [10]. Further, in assay [4], the z-score is 1.01 (inactive).
As for `CCOC1=C2C(CN(S(=O)(=O)c3ccc(C)cc3)C2c2ccc(C)cc2)C2C(=O)N(c3ccccc3)C(=O)C2C1` (stereo not given), the composite z-score in assay [1] turned out to be 0.9; in assay [2], 0.0373; in assay [3], 0.267; in [5], 1.25; in assay [6], 0.36; in [7], 0.171. Also, the composite z-score in assay [8] stood at 0.782; in assay [9], 0.207; in [10], 0.809. Further, in assay [4], the z-score was -0.113 (inactive).
Take `C=CCC(OC(C)=O)[C@@H]1[C@@H](N(Cc2ccc(-c3cccc(C(F)(F)F)c3)o2)C(=O)c2ccc(-c3ccccc3)cc2)c2cc(OCCCO)ccc2N1C(=O)c1ccc(-c2ccccc2)cc1` (stereo not given in full): the composite z-score in assay [1] is -0.285; in [2], 0.31; in [3] it was 0.543; in [5], 0.269; in assay [6], -0.754; in assay [7] it was -0.327. Further, the values for the composite z-score in assay [8], in assay [9] and in [10] were 0.104, -0.0545 and 1.32, respectively. In addition, the z-score in assay [4] was 0.196 (inactive).
With `CC(C)c1ccc(NN2C(C(O)C(c3ccccc3)c3ccccc3)C=CC3C(=O)N(c4ccccc4)C(=O)C32)cc1` (stereo not given), the composite z-score in [1] came out at 1.08; in assay [2], 0.517; in assay [3] it was 0.344; in [5], 1.31; in [6], 1.26; in [7] it was 0.438. Besides, the values for the composite z-score in assay [8], in assay [9] and in assay [10] were 1.06, 0.238 and 0.203, respectively. For the same compound, the z-score in [4] is 0.304 (inactive).
Take `COC(=O)[C@@]1(Cc2ccc(OC)cc2)[C@H]2c3cc(C(=O)N4CCCC4)n(Cc4ccsc4Br)c3C[C@H]2CN1C(=O)c1ccccc1`: the composite z-score in assay [1] was 0.824; in assay [2], 0.597; in assay [3] it was 1.08; in assay [5], -0.125; in [6], 0.386; in [7] it was -0.248. Also, the composite z-score is -0.246 in [8], -0.752 in [9] and 0.741 in assay [10]. Besides, in assay [4], the z-score was 2.42 (inactive).
For `O=C(NCc1ccccc1)[C@@H]1c2ccccc2C(=O)N(CC23CC4CC(CC(C4)C2)C3)[C@H]1c1ccc(CO)cc1`, the composite z-score was 1.6 in assay [1]; -0.654 in assay [2]; -0.524 in assay [3]; 0.971 in assay [5]; 1.31 in [6]; 0.603 in assay [7]. The composite z-score in assay [8] is 1.43; in [9] it was 0.593; in [10], 0.147. Also, in assay [4], the z-score was 0.152 (inactive).
As for `COc1cc2c(cc1OC)CN(C(=O)[C@@H]1[C@H]3C(=O)O[C@H](c4ccccc4)[C@H](c4ccccc4)N3[C@H](c3ccc(O)cc3)[C@@]13C(=O)Nc1ccc(C#CC4(O)CCCCCC4)cc13)CC2`, the composite z-score in assay [1] is 1.41; in assay [2], -0.767; in [3] it was -0.692; in [5], 1.28; in assay [6], 1.29; in assay [7] it was 0.458. The composite z-score in assay [8] was 0.498; in assay [9], 0.474; in [10], -0.439. Further, the z-score in [4] is 0.263 (inactive).

Source of the values: PubChem BioAssay.
